Source: PubChem (several laboratories)
FXIIa inh mix – factor XIIa (human) inhibition, mixture screen. inhibition, % at 5 µM. P00748. 0.2% of 62,000 active. AID 684. purified FXIIa, fluorogenic substrate, pooled mixtures;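 note: 0% = enzyme without compound and 100% = no enzyme blank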
Ec RNAP inh – blocks E. coli RNA polymerase transcription; 0.2% of 62,000 active; AID 559; fluorescence transcription assay; P0A8V2; inhibition, %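 (tested at 10 µM)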; in the data active = inhibition above about 20%;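 note: 0% = enzyme without compound and 100% = no enzyme blank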
MMP-13 inhibitor – blocks human MMP13 activity. MMP-13 fTHP FRET cleavage, Mca fluorescence. inhibition, % at 4 µM. 0.07% of 65,000 active;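 active = inhibition above the mean of compound-free control plate wells plus 3 SD, cut at about 14% in these data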;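 note: 0% = DMSO wells and 100% = wells with reference MMP-13 inhibitor after basal subtraction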
WNV protease inh – WNV NS2B-NS3 proteinase inhibition; P06935; WNV NS2B-NS3 protease, fluorogenic substrate Ex360/Em465; active compounds read low; z-score (test concentration not listed); 0.18% of 65,000 active; in the data active = z-score below about -3
FXIa mix inh – factor XIa (human) inhibition, mixture screen | inhibition, % at 5 µM | purified FXIa, fluorogenic substrate, pooled mixtures | 0.19% of 62,000 active | P03951;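 note: each value is inhibition by a whole ten-compound pool holding the compound; 0% = enzyme with no mixture and 100% = wells lacking enzyme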
Target sequence (P03951 19-387 limits assumed): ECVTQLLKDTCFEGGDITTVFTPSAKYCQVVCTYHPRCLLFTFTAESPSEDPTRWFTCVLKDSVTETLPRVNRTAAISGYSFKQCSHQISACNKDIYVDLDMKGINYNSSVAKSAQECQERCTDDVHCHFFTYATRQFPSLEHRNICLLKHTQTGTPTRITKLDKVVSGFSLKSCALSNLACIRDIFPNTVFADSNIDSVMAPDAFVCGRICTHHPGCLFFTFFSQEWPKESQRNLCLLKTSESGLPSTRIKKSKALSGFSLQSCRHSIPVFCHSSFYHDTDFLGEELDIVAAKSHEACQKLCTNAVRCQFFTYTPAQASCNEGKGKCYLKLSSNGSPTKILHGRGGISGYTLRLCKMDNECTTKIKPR
Target sequence (P03951 388-625 limits assumed): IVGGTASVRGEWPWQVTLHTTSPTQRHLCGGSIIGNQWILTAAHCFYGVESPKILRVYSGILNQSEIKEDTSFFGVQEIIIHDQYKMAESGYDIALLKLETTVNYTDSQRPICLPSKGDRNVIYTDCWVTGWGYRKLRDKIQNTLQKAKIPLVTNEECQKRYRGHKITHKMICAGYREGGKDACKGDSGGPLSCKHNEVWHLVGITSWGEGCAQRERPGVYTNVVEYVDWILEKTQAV
MT1-MMP txn act – activates MT1-MMP transcription; HT1080 MT1-MMP promoter luciferase reporter, luminescence, overnight; active compounds read high; activation factor at 10 µM; 0.16% of 86,000 active;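 active = activation factor of at least 2 for MT1-MMP transcription at 10 µM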
* marks the source's active call; other numbers are inactive results; . = not tested or not shown. This is a sample that favours compounds with a hit; in the whole collection about 0.69% have one here. Cut-off read from the data, not from the text of the source, unless noted: active = inhibition above about 20% (passing the limit was not always enough); inactive = the rest.

SMILES	FXIIa inh mix	Ec RNAP inh	MMP-13 inhibitor	WNV protease inh	FXIa mix inh	MT1-MMP txn act
CCn1c(SCC(=O)NC(=O)Nc2ccc3c(c2)OCCO3)nnc1-c1cccs1	3	22*	4	0.82	4	1.2
CCC1=C2CC[C@H]3C(=O)N(CC(=O)OC)C(=O)[C@H]3[C@H]2[C@@]2(C)C(=O)N(CC3CC3)C(=O)N2C1=O	.	.	.	.	.	1.2
O=C(Nc1nccs1)c1cnccn1	1	-5	5	0.19	6	1.2
Cc1ccc(C(=O)Nc2sc3c(c2C#N)CCCCC3)cc1C	.	.	.	.	.	2.3*
O=C(NC1CCS(=O)(=O)C1)c1c(NC(=O)C2COc3ccccc3O2)sc2c1CCCC2 (stereo unspecified)	12	32*	-8	-1.1	9	1.2
COc1ccc(C2CC(c3cccc(C)c3)n3ncnc3N2)cc1 (stereo unspecified)	7	0	2	-4.1*	3	1.1
C/C(CC1(O)C(=O)N(Cc2ccccc2)c2ccccc21)=N\O (stereo unspecified)	.	.	0	-6.4*	.	1.2
CC(CCc1ccccc1)NC(=O)c1nnc(Cc2ccc(F)cc2)o1 (stereo unspecified)	5	7	-3	1.3	6	1.1
CCn1cc(CNC(=O)CCSc2nc(-c3ccco3)cc(C(F)(F)F)n2)cn1	.	.	.	.	.	1.3
CCOC(=O)c1sc2nc(SCC#N)n(CC3CCCO3)c(=O)c2c1C (stereo unspecified)	7	1	2	-1.2	22*	1.1
COc1ccc(CCNC(=O)Cn2nnc(-c3ccccc3F)n2)cc1OC	.	.	.	.	.	1.1
CCOC(=O)C1=C(N)n2c(s/c(=C/c3ccco3)c2=O)=C(C(=O)OC)C1c1ccco1 (stereo unspecified)	5	7	14*	1.7	4	0.9
CCc1cc2c(SCC(=O)c3cccs3)ncnc2s1	-16	24*	4	-0.65	4	1.2
COC(=O)[C@@]1(Cc2ccccc2)[C@H]2c3cc(C(=O)N4CCCC4)n(Cc4cc(F)cc5c4OCOC5)c3C[C@H]2CN1C(=O)c1ccccc1	.	.	.	.	.	1.2
C#CCOC(=O)C(NC(=O)c1ccccc1)=C1CCCCC1	.	.	.	.	.	1.1
CC(C)=C1C(=O)C(c2ccccc2)=C2CN3C(=O)N(CCc4ccccc4)C(=O)[C@]3(Cc3ccccc3)[C@H]21	.	.	.	.	.	1.4
CCOCCn1c(CN2CCN(CC)CC2)nc2c1c(=O)n(C)c(=O)n2C	5	22*	-1	-0.11	3	1
CN(CC(=O)N1CC=C(c2ccccc2)CC1)S(=O)(=O)c1ccc2c(c1)c(=O)n(C)c(=O)n2C	0	9	-5	0.24	-6	1.2
O=C(CCCNS(=O)(=O)c1cccs1)N1CCN(c2cccc(Cl)c2)CC1	5	43*	2	-0.31	8	0.9
Cc1nnc(-n2ncc(C#N)c2N)c2nn(-c3ccccc3F)c(C)c12	.	.	.	.	.	1.1
COc1ccccc1NC(=O)c1cc(S(=O)(=O)N2CCOCC2)ccc1Cl	32*	2	-1	0.4	4	1.2
COc1nc(Nc2ccc(C(C)=O)cc2)nc(OC)n1	8	36*	-1	-0.12	1	1.1
CNC(=O)c1nnc(Cc2ccc(F)cc2)o1	2	-10	-4	-3.1*	4	1.1
C[C@@H]1C=C[C@](Cc2ccccc2)(C(=O)NCCN2CCOCC2)N1C(=O)c1ccccc1	.	.	.	.	.	1
COC(=O)c1ccc(C(NC(=O)OCc2ccccc2)/C(I)=C/[C@@H](C)C(=O)Nc2ccccc2)cc1 (stereo partly specified)	.	.	.	.	.	1.1
SMILES	FXIIa inh mix	Ec RNAP inh	MMP-13 inhibitor	WNV protease inh	FXIa mix inh	MT1-MMP txn act
Cc1sc(NC(=O)c2ccc(Cl)s2)c(C(N)=O)c1C	-1	3	-5	-1.7	5	2.2*
COc1ccc(OC)c(S(=O)(=O)Nc2ccc(O)c3ccccc23)c1	3	28*	4	-0.61	-2	0.7
Clc1cc(Cl)c2nc(N3CCCCC3)sc2c1	6	4	3	-1.4	-8	2.1*
CCOC(=O)C1=C(C)N(CCCC(=O)O)C(=O)NC1c1ccc(C(F)(F)F)cc1 (stereo unspecified)	.	.	.	.	.	1.1
Cc1c(NC(=O)C2(C)CCCCC2)c(=O)n(-c2ccccc2)n1C	-2	1	1	-0.53	-2	1.1
Cc1sc2nc3c4ccccc4c(NCc4ccco4)nn3c(=O)c2c1C	-2	5	-17	-3.3*	-2	1.4
O=C(CN1CCN(c2ccc(F)cc2)CC1)Nc1ccc(-n2cnnn2)cc1	.	.	1	0.0041	.	1
CCOC(=O)c1cc(NC(=O)Nc2ccc(OC)c(OC)c2)c(C)nc1C	9	2	0	-1.4	29*	.
